This passage reports z-score and composite z-score results from PubChem BioAssay.

Active and inactive are the calls of the source. Unless noted, how the calls were made is not given here.

Assay [1] in a line: HepG2 liver cancer cell viability effects, profiling panel, resazurin fluorescence, 24 h, PK04 Diversity Set (AID 1172). As to conditions: higher = more signal. (Resazurin is reduced to fluorescent resorufin, in cell work by metabolically active cells.)
Assay [2] is described as follows: basal S. cerevisiae growth modulation, no modifier, primary screen, OD600, strain BY4716, 24 h, basal condition (AID 1173). As to conditions: OD600, 24 h, higher = more signal, called active from +8 up or from −8 down.
A short description of assay [3]: MM1S myeloma cell viability, profiling panel, resazurin fluorescence, basal, 24 h, PK04 Diversity Set (AID 1174).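 Further: MM1S multiple myeloma cell line.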 The note with it: higher = more signal, called active from +8 up or from −8 down.
The target in assay [4] is Dihydroorotate dehydrogenase (quinone), mitochondrial (Plasmodium falciparum (isolate 3D7)) (UniProt Q08210). Description: PfDHODH enzyme inhibitors, primary screen, biochemical, C-terminal His tag, absorbance 600 nm (AID 1175).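 Further: recombinant parasite enzyme with a five histidine tag at its C terminus.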 The note with it: DCIP absorbance 600 nm, higher = more signal, called active from +8 up or from −8 down.
The nature of assay [5]: P. aeruginosa biofilm formation inhibitors, primary screen, strain PAO1, LB-PBS medium, absorbance 600 nm (AID 1176). As to conditions: P. aeruginosa PAO1 growth/biofilm, A600, 12 h; higher = more signal.
The nature of assay [6]: S. cerevisiae RM11-1a growth modifiers, primary screen, strain RM11-1a, OD600, basal, 24 h (AID 1177).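 Further: cultures grown under basal conditions with no added stressor.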 The note with it: OD600, 24 h, higher = more signal, called active from +8 up or from −8 down.
Assay [7] can be described thus: E. coli acrAB mutant growth effects, primary screen, E. coli filamentation inducers, strain DRC39, OD650, 24 h (AID 1178).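 Further: growth measured as culture turbidity by optical density at 650 nm.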 The note with it: higher = more signal, called active from +8 up or from −8 down.
A short description of assay [8]: E. coli acrAB mutant growth effects, primary screen, E. coli filamentation inducers, strain DRC39, OD650, 48 h (AID 1179).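 Further: screen aims at cell division blockers that make cells filament.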 The note with it: E. coli DRC39 delta-acrAB growth, higher = more signal, called active from +8 up or from −8 down.
The nature of assay [9]: RPMI8226 myeloma cell viability, profiling panel, resazurin fluorescence, basal, 24 h, PK04 Diversity Set (AID 1180).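 Further: RPMI8826 multiple myeloma cell line at 5000 cells per well.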 The note with it: higher = more signal.
For assay [10], the target named is E3 ubiquitin-protein ligase XIAP (Homo sapiens) (UniProt P98170). The assay is described as follows: XIAP binders, primary screen, biophysical, small-molecule microarray, fluorescence 635 nm (AID 1181).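 Further: score merges 667 nm emission and signal to noise over triplicate slides.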 As to conditions: small-molecule microarray binding, higher = more signal.
Assay [11] deals with XIP peptide (Xip251-270) binding. Description: small-molecule binders of XIP peptide, primary screen, biochemical, small-molecule microarray, fluorescence 635/667 nm, 0.1 µg/mL protein (AID 1182). The note with it: fluorescent protein binding, 635 nm, higher = more signal, called active from +8 up or from −8 down.
In a further assay the test system is XIP peptide (Xip251-270). Description: small-molecule binders of XIP peptide, primary screen, biochemical, small-molecule microarray, fluorescence 635/667 nm, 0.5 µg/mL protein (AID 1183). The note with it: small-molecule microarray binding, fluorescence 635 nm; higher = more signal.
Assay [12] in a line: Plasmodium falciparum growth inhibition, primary screen, strain 3D7, DAPI fluorescence, 100 nL (AID 1184).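 Further: parasites grown inside human red blood cells in medium with human serum.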 As to conditions: P. falciparum 3D7 growth, 3 d, higher = more signal.
Assay [13] concerns the target Homeobox protein Hox-A13 (Mus musculus) (UniProt Q62424). The assay is described as follows: inhibitors of HoxA13-DNA binding, primary screen, biochemical, fluorescence polarization, labeled oligonucleotide (AID 1185). As to conditions: 15 min, higher = more signal, called active from +8 up or from −8 down. (In general: Fluorescence polarisation rises when a labelled molecule tumbles more slowly, as on binding a larger partner.)

Assay [14] in a line: inhibitors of hydroxyurea-induced Chk1 phosphorylation, primary screen, imaging, HeLa, phospho-Chk1 antibody, percent positive cells (AID 1186). As to conditions: hydroxyurea-induced phospho-Chk1 immunofluorescence imaging, higher = more signal.
Assay [15] can be described thus: inhibitors of hydroxyurea-induced Chk1 phosphorylation, primary screen, imaging, HeLa, phospho-Chk1 nuclear intensity (AID 1187). The note with it: hydroxyurea-induced phospho-Chk1 immunofluorescence imaging, higher = more signal.

Homeobox protein Hox-A13 (Mus musculus), sequence (Q62424 whole entry, looked up): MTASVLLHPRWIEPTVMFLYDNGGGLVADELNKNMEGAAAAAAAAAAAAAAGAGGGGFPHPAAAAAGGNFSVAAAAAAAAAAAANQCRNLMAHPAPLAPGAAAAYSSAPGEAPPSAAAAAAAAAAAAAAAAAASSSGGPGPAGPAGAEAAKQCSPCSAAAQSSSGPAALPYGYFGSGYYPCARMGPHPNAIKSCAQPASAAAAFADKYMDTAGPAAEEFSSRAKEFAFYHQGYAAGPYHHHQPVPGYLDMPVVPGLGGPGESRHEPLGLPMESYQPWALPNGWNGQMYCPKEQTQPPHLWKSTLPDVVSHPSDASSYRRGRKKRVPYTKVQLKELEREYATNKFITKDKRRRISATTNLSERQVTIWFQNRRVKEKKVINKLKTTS
E3 ubiquitin-protein ligase XIAP (Homo sapiens), sequence (P98170 whole entry, looked up): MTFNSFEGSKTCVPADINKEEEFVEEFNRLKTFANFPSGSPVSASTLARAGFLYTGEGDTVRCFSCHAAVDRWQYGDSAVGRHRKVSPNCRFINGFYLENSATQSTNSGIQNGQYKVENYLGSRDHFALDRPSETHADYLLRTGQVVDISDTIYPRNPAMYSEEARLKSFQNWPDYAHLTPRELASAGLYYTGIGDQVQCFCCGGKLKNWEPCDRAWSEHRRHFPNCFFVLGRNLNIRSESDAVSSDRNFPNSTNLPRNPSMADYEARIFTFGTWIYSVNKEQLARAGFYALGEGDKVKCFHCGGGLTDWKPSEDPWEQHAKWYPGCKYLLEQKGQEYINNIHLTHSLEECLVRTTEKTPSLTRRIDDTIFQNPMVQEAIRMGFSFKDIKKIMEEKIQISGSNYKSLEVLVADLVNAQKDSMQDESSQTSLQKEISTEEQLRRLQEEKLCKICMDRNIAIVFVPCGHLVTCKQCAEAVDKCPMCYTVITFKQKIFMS
Dihydroorotate dehydrogenase (quinone), mitochondrial (Plasmodium falciparum (isolate 3D7)), sequence (Q08210 whole entry, looked up): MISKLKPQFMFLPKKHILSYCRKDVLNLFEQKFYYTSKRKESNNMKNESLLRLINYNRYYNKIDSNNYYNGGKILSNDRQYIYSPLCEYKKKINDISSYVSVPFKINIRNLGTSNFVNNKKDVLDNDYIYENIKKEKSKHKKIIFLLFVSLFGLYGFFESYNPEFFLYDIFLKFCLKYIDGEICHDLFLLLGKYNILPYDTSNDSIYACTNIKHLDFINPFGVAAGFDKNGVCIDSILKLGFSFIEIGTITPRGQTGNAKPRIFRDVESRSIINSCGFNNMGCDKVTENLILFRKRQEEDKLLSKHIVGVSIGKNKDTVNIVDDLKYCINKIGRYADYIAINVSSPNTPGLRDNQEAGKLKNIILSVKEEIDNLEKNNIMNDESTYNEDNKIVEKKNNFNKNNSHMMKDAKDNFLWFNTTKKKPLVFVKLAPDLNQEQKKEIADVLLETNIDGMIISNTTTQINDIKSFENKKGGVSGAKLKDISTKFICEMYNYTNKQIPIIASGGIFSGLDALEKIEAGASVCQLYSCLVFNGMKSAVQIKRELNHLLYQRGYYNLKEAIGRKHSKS

On to `COC(=O)[C@@]1(Cc2ccc(F)cc2)[C@H]2c3cc(C(=O)N(C)C)n(C)c3C[C@H]2CN1C(=O)c1ccccc1`, for which the z-score in assay [1] was -0.476; in [2], 0.109 (inactive); in [3], -0.911 (inactive); in assay [5] it was 0.026 (inactive); in assay [6], 0.626 (inactive); in [7], -0.657 (inactive). The z-score in [8] is -0.705 (inactive); in [9], -0.521; in assay [12], 0.386; in [13], -7.29 (inactive); in assay [14], 0.707 (inactive); in [15], 0.633 (inactive). Besides, the composite z-score is 0.0197 (inactive) in assay [4], 0.147 in assay [10], -0.0622 (inactive) in assay [11] and -0.153 in the assay on XIP peptide (Xip251-270).

Turning to `OCCCC1=CC(c2ccc(CN3CCCC3)cc2)N(Cc2cccc(OC(F)(F)F)c2)CC1` (centres undefined), the z-score in [1] was -2.32; in assay [2], -5.01 (inactive); in assay [3] it was -6.82 (inactive); in assay [5] it was 0.318 (inactive); in assay [6], 0.195 (inactive); in assay [7] it was -1 (inactive). Also, the z-score is -1.83 (inactive) in [8]; -5.61 in [9]; -2.86 in assay [12]; -3.15 (inactive) in assay [13]; 0.86 (inactive) in assay [14]; 1.51 (inactive) in assay [15]. Moreover, the composite z-score is -1.2 (inactive) in [4], 0.215 in assay [10], -0.113 (inactive) in [11] and -0.504 in the assay on XIP peptide (Xip251-270).

As to `CN(C)CCCNC(=O)[C@@]1(Cc2ccccc2I)c2ccccc2C(=O)N(C2CCCCC2)[C@H]1c1ccc(CO)cc1`, the z-score in assay [1] was -6.39; in assay [2] it was -8.03 (active); in assay [3] it was -8.24 (active); in assay [5] it was 0.36 (inactive); in assay [6] it was 0.996 (inactive); in [7] it was 0.675 (inactive). Moreover, the z-score was -0.707 (inactive) in assay [8]; -6.58 in assay [9]; -1.61 in assay [12]; 0.846 (inactive) in [13]; -0.332 (inactive) in assay [14]; -0.621 (inactive) in [15]. Moreover, the composite z-score was 0.201 (inactive) in assay [4], 0.223 in [10], 0.645 (inactive) in assay [11] and 0.611 in the assay on XIP peptide (Xip251-270).

Take `NC(=O)NCC#Cc1ccc2c(c1)[C@]1(C(=O)N2)[C@H](c2ccc(OCCO)cc2)N2[C@H](c3ccccc3)[C@H](c3ccccc3)OC(=O)[C@H]2[C@@H]1C(=O)NC[C@H](O)c1ccccc1`: the z-score in assay [1] was 1.12; in assay [2], 1.63 (inactive); in [3] it was 0.473 (inactive); in assay [5], 0.489 (inactive); in assay [6], 2.58 (inactive); in assay [7], 0.826 (inactive). For the same compound, the z-score in [8] is 0.107 (inactive); in [9], 1.29; in assay [12], -0.833; in [13], -3.2 (inactive); in assay [14], -0.261 (inactive); in assay [15], -0.572 (inactive). Further, the composite z-score is -0.256 (inactive) in assay [4], 0.0697 in assay [10], -0.133 (inactive) in assay [11] and 0.594 in the assay with XIP peptide (Xip251-270).

For `[N-]=[N+]=Nc1ccccc1C[C@@]1(C(=O)NCc2ccccc2)N=C(c2ccc(OCCCO)cc2)O[C@@H]1c1ccccc1N=[N+]=[N-]`, the z-score in assay [1] is -0.664; in assay [2] it was -0.353 (inactive); in assay [3], -2.18 (inactive); in assay [5] it was 0.689 (inactive); in [6] it was 0.105 (inactive); in assay [7], 0.969 (inactive). The z-score was -0.289 (inactive) in assay [8]; -2.89 in [9]; -2.76 in [12]; -0.454 (inactive) in assay [13]; -0.747 (inactive) in [14]; -1.1 (inactive) in assay [15]. For the same compound, the composite z-score is 0.366 (inactive) in assay [4], -0.113 in [10], 1.46 (inactive) in [11] and 0.729 in the assay on XIP peptide (Xip251-270).

For the compound `COCCOC(=O)N1C(=O)[C@@]2(c3cc(C#CCC(C(=O)OC)C(=O)OC)ccc31)[C@H](C(N)=O)[C@H]1C(=O)O[C@H](c3ccccc3)[C@H](c3ccccc3)N1[C@@H]2c1ccc(O)cc1`, the z-score in assay [1] was -0.0776; in assay [2], 2.28 (inactive); in assay [3], -2.92 (inactive); in [5], 6.87 (inactive); in [6], 3.96 (inactive); in assay [7] it was 0.714 (inactive). The z-score was 0.537 (inactive) in [8]; -4.48 in assay [9]; -2.1 in assay [12]; 0.218 (inactive) in [13]; -0.0553 (inactive) in assay [14]; 0.0543 (inactive) in [15]. The composite z-score in assay [4] was -0.667 (inactive); in assay [10], 0.0727; in assay [11] it was 0.896 (inactive); in the assay on XIP peptide (Xip251-270), 0.77.

With `CCCC[C@H]1OB(O)C[C@H]2C1=C(COc1ccccc1)C[C@H]1C(=O)C=CC(=O)[C@H]12`, the z-score was -0.149 in assay [1]; -5.19 (inactive) in assay [2]; -0.286 (inactive) in assay [3]; 0.531 (inactive) in assay [5]; -0.179 (inactive) in [6]; 1.78 (inactive) in [7]. Also, the z-score in [8] is 0.715 (inactive); in assay [9] it was 0.262; in assay [12] it was -0.948; in assay [13] it was -5.45 (inactive); in assay [14], -0.177 (inactive); in assay [15] it was -0.274 (inactive). Also, the composite z-score was -0.973 (inactive) in [4], 0.0264 in assay [10], 0.0738 (inactive) in assay [11] and -0.114 in the assay with XIP peptide (Xip251-270).

As for `CN1C(=O)C2C=CC(C(O)c3ccc(-c4ccccc4)s3)N(NC(=O)OC(C)(C)C)C2C1=O` (centres undefined), the z-score was -0.807 in [1]; 0.537 (inactive) in [2]; -0.629 (inactive) in assay [3]; 1.08 (inactive) in [5]; 0.432 (inactive) in assay [6]; 0.28 (inactive) in assay [7]. Further, the z-score in [8] is -0.0168 (inactive); in assay [9], -0.694; in assay [12] it was 0.428; in [13] it was -4.15 (inactive); in assay [14], 0.307 (inactive); in assay [15], 0.239 (inactive). In addition, the composite z-score in [4] was 0.63 (inactive); in assay [10], -0.162; in assay [11], 0.359 (inactive); with XIP peptide (Xip251-270) it was 0.912.

Consider `COC(=O)[C@@]1(Cc2ccccc2)[C@H]2c3cc(C(=O)N(C)C)n(CCSC(=N)N)c3C[C@H]2CN1C(=O)c1ccccc1`, for which the z-score in assay [1] was -0.436; in assay [2] it was 1.36 (inactive); in assay [3] it was -0.399 (inactive); in [5], -0.0424 (inactive); in assay [6], 0.0986 (inactive); in assay [7], -0.456 (inactive). The z-score in assay [8] is -0.295 (inactive); in [9] it was -0.374; in [12], -0.118; in assay [13], -3.8 (inactive); in [14], 0.835 (inactive); in assay [15], 0.849 (inactive). In addition, the composite z-score in [4] is 0.644 (inactive); in [10], -0.0592; in assay [11], -0.667 (inactive); in the assay on XIP peptide (Xip251-270), 0.903.
